Laboratory results as given in paper PMC4552634, “A New Set of Chemical Starting Points with Plasmodium falciparum Transmission-Blocking Potential for Antimalarial Drug Discovery” (PLoS ONE, 2015).
The whole screen tested about 13,000 compounds, of which about 3,200 (25%) showed an effect of 50% or more. The list shows a part of the results.

System: P. falciparum stage V gametocytes
Parameters: BacTiter-Glo ATP luminescence viability of purified stage V gametocytes in 384-well plates, per cent inhibition versus DMSO
Settings: 48 h, 5 µM; inhibitor

SMILES | % Inhibition
COc1ccccc1CCNc1nc(C)cc(N[C@@H](CC(C)C)C(=O)NCCc2ccccc2)n1 [TCMDC-134807] | 30.27%
COc1cc(C(=O)NC2CC(C)(C)N(C)C(C)(C)C2)ccc1-c1cc2cc(Cl)c(Cl)cc2[nH]1 [TCMDC-139227] | 47.65%
Fc1ccc(CNc2ccc3ncc(-c4cccnc4)n3n2)cc1 [TCMDC-136674] | 19.94%
COc1ccccc1CN1CCC(CNC(=O)c2cc(-c3cccc(C(F)(F)F)c3)cs2)C1.O=C(O)C(F)(F)F (stereo not drawn) [TCMDC-134450] | -43.84%
CC1CCCN1Cc1ccc(-c2ccc3c(=O)cc(CCc4cccc(F)c4F)n(CC(=O)N(C)Cc4ccc(-c5ccc(C(F)(F)F)cc5)cc4)c3n2)cc1 (stereo not drawn) [TCMDC-136564] | 30.5%
Cc1cc(N)c2cc(NC(=O)/C=C/c3ccccc3)ccc2n1 [TCMDC-139337] | 92.06%
COc1ccc(Br)cc1C1Nc2ccc3ccccc3c2C2=C1C(=O)CC(c1ccccc1)C2 (stereo not drawn) [TCMDC-125675] | 55.64%
Cc1sc2ncnc(Sc3nc4ccccc4[nH]3)c2c1C [TCMDC-123835] | 57.62%
Fc1ccc2nc(-c3cccc(-c4ccc(CNCCc5ccncc5)cc4)c3)[nH]c2c1 [TCMDC-132854] | 81.48%
COc1cc(N)c(Cl)cc1C(=O)NC1CCC(NCC2CCCCC2)CC1 (stereo not drawn) [TCMDC-136726] | 0.4196%
O=C(COc1ccc(C(=O)c2ccccc2)cc1)Nc1nccs1 [TCMDC-124432] | -13.79%
Cc1cccc2[nH]c(-c3cccc(-c4ccc(NC(=O)C(C)CN5CCN(C)CC5)cc4)c3)nc12 (stereo not drawn) [TCMDC-137151] | 58.09%
O=C(NC1CCN(Cc2ccccc2O)C1)c1ccc(-c2ccccc2)cc1 (stereo not drawn) [TCMDC-141747] | 74.99%
Nc1nc(N)c2c(ccc3c2ccn3Cc2ccccc2)n1 [TCMDC-141977] | 66.05%
Cc1cccc(C(=O)Nc2ccnc(N3CCCN(Cc4cccc(O)c4)CC3)c2)c1 [TCMDC-134959] | -37.26%
COc1ccccc1C1CN(Cc2coc3ccccc3c2=O)Cc2ccccc2O1 (stereo not drawn) [TCMDC-124669] | 4.679%
CC(=O)c1ccc(NC(=O)CSc2nc(-c3ccccc3Cl)ns2)cc1 [TCMDC-124545] | -8.871%
CC(C)(C)N1CCC(N(Cc2ccc(-c3ccc(C(F)(F)F)cc3)cc2)C(=O)Cn2c(CCc3cccc(F)c3F)cc(=O)c3ccccc32)CC1 [TCMDC-136007] | 109.9%

SMILES | % Inhibition
Cc1cc2nc(-c3cc(-c4cccc(NS(C)(=O)=O)c4)cnc3N)[nH]c2cc1C [TCMDC-133558] | -28.88%
O=[N+]([O-])c1cc(/C=N/Nc2nc3nonc3nc2Nc2ccc(F)cc2)c(Cl)cc1Cl [TCMDC-124221] | -26.03%
COc1ccc(C=NNc2nc3ccccc3[nH]2)cc1O [TCMDC-124104] | -79.21%
CC1CN(c2ccnc3ccc(Sc4ccc(Oc5ccccc5)cc4)cc23)CC(C)N1 (stereo not drawn) [TCMDC-135857] | 94.55%
Cc1cc(Cl)ccc1N(Cc1ccccc1)c1ccnc(Cl)n1 [TCMDC-138722] | -10.33%
CC[C@H](NC(=O)c1c(CCCN2CCN(c3ccccc3)CC2)c(-c2ccccc2)nc2cc(O)ccc12)c1ccccc1 [TCMDC-139302] | 9.444%
COc1ccc2nc(/C=C/c3cccc4ccc(C)nc34)[nH]c2c1 [TCMDC-138821] | -26.73%
Cc1cc(=O)c(-c2ccc(OCc3ccc(OC(F)(F)F)cc3)cc2)c(C)[nH]1 [TCMDC-132123] | 25.03%
COc1ccc(Nc2nc(N/N=C/c3cc(Br)ccc3O)nc(Nc3ccc([N+](=O)[O-])cc3)n2)cc1 [TCMDC-124182] | 30.94%
Nc1ccnc2ccc(NC(=O)CCCCCc3ccccc3)cc12 [TCMDC-139070] | 2.045%
CCN1CCC(N(Cc2ccc(-c3ccc(C(F)(F)F)s3)cc2)C(=O)Cn2c(CCc3cccc(F)c3F)nc(=O)c3ccccc32)CC1 [TCMDC-141282] | 107.7%
COc1ccc2ncc(F)c(CCN3CCC[C@H](CNCc4ccc5c(n4)NC(=O)CS5)C3)c2n1 [TCMDC-136318] | 98.5%
COc1ccc2nc(-c3cc(-c4ccc(NC(C)=O)cc4)cnc3N)[nH]c2c1 [TCMDC-135365] | -4.081%
C=CC[C@@H](C(=O)OCC)[C@@H]1[C@@H](N(CC=C)C(=O)OC(C)(C)C)CCN1C(=O)OCc1ccccc1 [TCMDC-132035] | 7.25%
COc1ccc2nccc([C@@H](O)CN3CCC(NCc4cc5ccccc5[nH]4)CC3)c2n1 [TCMDC-140670] | 14.92%
Oc1ccc(CCNCCCCCCNCCCc2ccc(Cl)cc2)cc1O [TCMDC-131264] | 107.9%
OC(CNCc1ccco1)Cn1c2ccc(Br)cc2c2cc(Br)ccc21 (stereo not drawn) [TCMDC-124071] | 6.388%
COc1ccc(NC(=O)c2ccc(-c3nc(-c4ccccc4)cs3)cc2)cc1N1CCN(C)CC1 [TCMDC-138980] | -14.93%
